Records with an inconclusive call do not appear. The source made the active and inactive calls. The calls were made as follows, unless noted: active = hit-call score of the fitted dose curve at least 0.9, where 1 is the maximum; inconclusive = response in the unintended direction; inactive = score below 0.9.
What was measured:
[1] = ATG_TGFb_CIS: Attagene CIS-FACTORIAL HepG2 Assay for human Transforming Growth Factor (TGF) (AID 2282967; active = hit-call score of the fitted dose curve at least 0.9, where 1 is the maximum; inactive = score below 0.9); details: HepG2 Attagene CIS TGFb reporter, mRNA transcription; actives raise or lower the signal
In short: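 Transcript-level reporter readout: HepG2 transfectants, 24 h exposure, RNA to cDNA, reporter-specific PCR, fluorescent primer extension, capillary sizing against ROX standards. Gain- or loss-of-signal relative to DMSO.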

[2] = ATG_VDRE_CIS: Attagene CIS-FACTORIAL HepG2 Assay for human Vitamin D Receptor Element (VDRE) (AID 2282968; active = hit-call score of the fitted dose curve at least 0.9, where 1 is the maximum; inactive = score below 0.9); details: HepG2 VDRE cis-reporter transcription, actives raise or lower the signal
In short: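 Transiently transfected HepG2 cells carrying cis-regulated reporter transcription units were exposed for 24 h. Reporter mRNA was measured by RT-PCR with fluorescent labelling and capillary electrophoresis, and fitted in both directions against DMSO.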

[3] = target: Nuclear receptor subfamily 1 group I member 3 (Homo sapiens) (UniProt Q14994); experiment: ATG_CAR_TRANS: Attagene TRANS-FACTORIAL HepG2 Assay for human Constitutive Androstane Receptor (CAR) (AID 2282969); details: HepG2 Attagene TRANS-FACTORIAL CAR reporter;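 also: activators raise reporter mRNA above DMSO so AC50 marks induction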
Sequence of Nuclear receptor subfamily 1 group I member 3 (Homo sapiens) (Q14994 whole entry, looked up, the tested form may be a part): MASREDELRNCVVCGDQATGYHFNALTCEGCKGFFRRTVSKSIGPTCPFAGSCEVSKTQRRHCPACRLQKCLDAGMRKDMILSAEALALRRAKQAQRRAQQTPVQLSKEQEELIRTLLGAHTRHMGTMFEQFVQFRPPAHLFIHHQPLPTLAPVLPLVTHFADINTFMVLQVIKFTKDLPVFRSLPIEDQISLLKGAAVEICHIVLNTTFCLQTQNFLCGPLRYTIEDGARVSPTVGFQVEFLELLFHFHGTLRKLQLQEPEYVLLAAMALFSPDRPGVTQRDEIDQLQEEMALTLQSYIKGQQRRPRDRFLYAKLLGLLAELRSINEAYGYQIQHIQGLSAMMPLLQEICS
In short: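 HepG2 cells transiently transfected with GAL4-UAS reporter units; TRANS format reads activity of exogenous chimeric NR-Gal4 protein. After 24 h dosing, reporter mRNA quantified by RT-PCR, 6-FAM labelling and capillary electrophoresis; gain of signal fitted against DMSO.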

[4] = target: X-box-binding protein 1 (Homo sapiens) (UniProt P17861); experiment: ATG_Xbp1_CIS: Attagene CIS-FACTORIAL HepG2 Assay for human X-box Binding Protein 1 (XBP1) (AID 2282972; active = hit-call score of the fitted dose curve at least 0.9, where 1 is the maximum; inactive = score below 0.9); details: HepG2 XBP1 cis-element reporter, Attagene multiplex; actives raise or lower the signal
Sequence of X-box-binding protein 1 (Homo sapiens) (P17861 whole entry, looked up): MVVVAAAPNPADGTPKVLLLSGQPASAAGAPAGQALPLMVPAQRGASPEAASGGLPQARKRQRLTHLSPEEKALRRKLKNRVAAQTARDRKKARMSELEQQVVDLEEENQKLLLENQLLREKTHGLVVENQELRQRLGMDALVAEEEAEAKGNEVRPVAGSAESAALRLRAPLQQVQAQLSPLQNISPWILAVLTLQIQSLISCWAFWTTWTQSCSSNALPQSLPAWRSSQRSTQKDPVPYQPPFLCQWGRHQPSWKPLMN
In short: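 HepG2, transient MRTU transfection (cis-promoter driven), 24 h compound exposure. Total RNA → oligo(dT) RT → PCR → 6-FAM labeling → HpaI cut → CE. Bidirectional fit vs DMSO.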

[5] = ATG_M_19_TRANS: Attagene TRANS-FACTORIAL HepG2 Assay for M19 Transcription Factor (Internal Marker) (AID 2282974); details: HepG2 Attagene TRANS-FACTORIAL M19 internal marker reporter
In short: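 HepG2 transiently transfected with GAL4-UAS multiplex reporter constructs, exposed 24 h; reporter RNA quantified by RT-PCR, 6-FAM labeling, HpaI digestion and capillary electrophoresis; internal background marker fitted upward versus DMSO.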

[6] = target: Glucocorticoid receptor (Homo sapiens) (UniProt P04150); experiment: ATG_GR_TRANS: Attagene TRANS-FACTORIAL HepG2 Assay for human Glucocorticoid Receptor (GR) (AID 2282978); details: HepG2 Attagene TRANS GR reporter, mRNA transcription;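 also: activators score as hits since higher reporter transcript over DMSO is fitted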
Sequence of Glucocorticoid receptor (Homo sapiens) (P04150 whole entry, looked up, the tested form may be a part): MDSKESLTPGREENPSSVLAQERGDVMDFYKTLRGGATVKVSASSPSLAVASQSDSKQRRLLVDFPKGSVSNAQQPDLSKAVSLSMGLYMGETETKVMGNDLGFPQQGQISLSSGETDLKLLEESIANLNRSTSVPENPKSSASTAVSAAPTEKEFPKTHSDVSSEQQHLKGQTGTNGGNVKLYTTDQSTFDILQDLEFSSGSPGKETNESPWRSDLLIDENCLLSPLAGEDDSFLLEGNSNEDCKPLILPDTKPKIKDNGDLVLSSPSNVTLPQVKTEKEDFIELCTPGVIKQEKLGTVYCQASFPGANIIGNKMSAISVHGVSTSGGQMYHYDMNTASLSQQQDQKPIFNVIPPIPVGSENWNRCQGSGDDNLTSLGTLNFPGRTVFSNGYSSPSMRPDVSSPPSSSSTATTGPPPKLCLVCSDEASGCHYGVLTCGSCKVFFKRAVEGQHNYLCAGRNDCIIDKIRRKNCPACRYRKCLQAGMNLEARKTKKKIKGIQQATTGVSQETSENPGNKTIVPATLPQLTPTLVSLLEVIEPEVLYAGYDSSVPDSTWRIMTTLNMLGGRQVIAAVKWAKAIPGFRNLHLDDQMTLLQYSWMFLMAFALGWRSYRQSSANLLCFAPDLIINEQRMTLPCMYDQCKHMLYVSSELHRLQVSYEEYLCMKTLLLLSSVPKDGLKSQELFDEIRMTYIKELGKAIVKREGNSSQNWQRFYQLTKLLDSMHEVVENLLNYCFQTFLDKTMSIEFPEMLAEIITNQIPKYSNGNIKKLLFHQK
In short: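 HepG2 cells transiently transfected with GAL4-UAS reporter units and exogenous GR-Gal4 chimera, dosed 24 h. Reporter mRNA by RT-PCR, FAM labeling, HpaI digest and capillary electrophoresis; gain-of-signal fit versus DMSO.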

[7] = target: Oxysterols receptor LXR-beta (Homo sapiens) (UniProt P55055); experiment: ATG_LXRb_TRANS: Attagene TRANS-FACTORIAL HepG2 Assay for human Liver X Receptor beta (LXRb) (AID 2282981); details: HepG2 Attagene TRANS GAL4-LXRb reporter, mRNA
Sequence of Oxysterols receptor LXR-beta (Homo sapiens) (P55055 whole entry, looked up, the tested form may be a part): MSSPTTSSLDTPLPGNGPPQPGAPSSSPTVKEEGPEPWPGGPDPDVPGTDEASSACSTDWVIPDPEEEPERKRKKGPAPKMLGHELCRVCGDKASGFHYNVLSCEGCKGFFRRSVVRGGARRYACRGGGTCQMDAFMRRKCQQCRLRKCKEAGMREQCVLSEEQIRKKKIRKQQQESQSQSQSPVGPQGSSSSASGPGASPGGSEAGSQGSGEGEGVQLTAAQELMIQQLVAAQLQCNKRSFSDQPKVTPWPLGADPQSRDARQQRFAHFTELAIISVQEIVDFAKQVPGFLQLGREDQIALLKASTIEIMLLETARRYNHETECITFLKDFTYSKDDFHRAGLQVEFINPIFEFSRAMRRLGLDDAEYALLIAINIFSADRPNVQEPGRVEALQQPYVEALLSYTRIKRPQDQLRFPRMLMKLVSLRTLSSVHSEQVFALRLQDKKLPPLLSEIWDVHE
In short: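 HepG2 cells transiently transfected with GAL4-UAS reporter units for chimeric NR-Gal4 proteins, dosed for 24 h. Reporter transcripts measured by RT-PCR and capillary electrophoresis; gain-of-signal fitting relative to DMSO.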

[8] = ATG_M_06_TRANS: Attagene TRANS-FACTORIAL HepG2 Assay for M06 Transcription Factor (Internal Marker) (AID 2282983); details: HepG2 Attagene TRANS M06 internal marker reporter;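 also: reporter transcript level by RT-PCR then capillary electrophoresis fluorescence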
In short: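 Internal-marker background readout from a multiplexed TRANS reporter system in HepG2; 24 h dosing; mRNA induction quantified by RT-PCR plus capillary electrophoresis fluorescence; DMSO as negative control and baseline.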

[9] = target: Nuclear receptor subfamily 4 group A member 2 (Homo sapiens) (UniProt P43354); experiment: ATG_NURR1_TRANS: Attagene TRANS-FACTORIAL HepG2 Assay for human Nuclear Receptor Related Protein 1 (NURR1) (AID 2282985); details: HepG2 Attagene TRANS reporter, mRNA readout
Sequence of Nuclear receptor subfamily 4 group A member 2 (Homo sapiens) (P43354 whole entry, looked up, the tested form may be a part): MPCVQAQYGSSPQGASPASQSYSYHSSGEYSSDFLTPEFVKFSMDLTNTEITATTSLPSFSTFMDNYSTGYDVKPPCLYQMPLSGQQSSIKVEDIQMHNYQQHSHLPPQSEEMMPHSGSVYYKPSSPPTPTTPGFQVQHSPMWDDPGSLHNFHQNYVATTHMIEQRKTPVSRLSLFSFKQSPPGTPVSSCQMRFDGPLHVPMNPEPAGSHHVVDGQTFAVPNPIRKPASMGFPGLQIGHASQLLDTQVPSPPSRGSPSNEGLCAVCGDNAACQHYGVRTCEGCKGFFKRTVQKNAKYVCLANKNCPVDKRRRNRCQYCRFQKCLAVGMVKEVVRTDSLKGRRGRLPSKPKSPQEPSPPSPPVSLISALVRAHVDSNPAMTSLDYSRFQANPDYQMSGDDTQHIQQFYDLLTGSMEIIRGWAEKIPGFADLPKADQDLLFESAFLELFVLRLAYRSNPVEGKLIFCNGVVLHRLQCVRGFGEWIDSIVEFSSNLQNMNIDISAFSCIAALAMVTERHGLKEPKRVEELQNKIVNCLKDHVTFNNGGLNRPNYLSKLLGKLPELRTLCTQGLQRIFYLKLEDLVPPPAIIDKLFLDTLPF
In short: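 HepG2 cells transiently transfected with NURR1-Gal4 chimera and GAL4-UAS reporter units; after 24 hr compound exposure, reporter mRNA quantified by RT-PCR and capillary electrophoresis; gain of signal fitted against DMSO.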

[10] = target: Transcriptional activator Myb (Homo sapiens) (UniProt P10242); experiment: ATG_Myb_CIS: Attagene CIS-FACTORIAL HepG2 Assay for human Myeloblastosis (Myb) Proto-Oncogene Transcription Factor (AID 2282986; active = hit-call score of the fitted dose curve at least 0.9, where 1 is the maximum; inactive = score below 0.9); details: HepG2 Attagene CIS-FACTORIAL Myb reporter transcription; actives raise or lower the signal
Sequence of Transcriptional activator Myb (Homo sapiens) (P10242 whole entry, looked up): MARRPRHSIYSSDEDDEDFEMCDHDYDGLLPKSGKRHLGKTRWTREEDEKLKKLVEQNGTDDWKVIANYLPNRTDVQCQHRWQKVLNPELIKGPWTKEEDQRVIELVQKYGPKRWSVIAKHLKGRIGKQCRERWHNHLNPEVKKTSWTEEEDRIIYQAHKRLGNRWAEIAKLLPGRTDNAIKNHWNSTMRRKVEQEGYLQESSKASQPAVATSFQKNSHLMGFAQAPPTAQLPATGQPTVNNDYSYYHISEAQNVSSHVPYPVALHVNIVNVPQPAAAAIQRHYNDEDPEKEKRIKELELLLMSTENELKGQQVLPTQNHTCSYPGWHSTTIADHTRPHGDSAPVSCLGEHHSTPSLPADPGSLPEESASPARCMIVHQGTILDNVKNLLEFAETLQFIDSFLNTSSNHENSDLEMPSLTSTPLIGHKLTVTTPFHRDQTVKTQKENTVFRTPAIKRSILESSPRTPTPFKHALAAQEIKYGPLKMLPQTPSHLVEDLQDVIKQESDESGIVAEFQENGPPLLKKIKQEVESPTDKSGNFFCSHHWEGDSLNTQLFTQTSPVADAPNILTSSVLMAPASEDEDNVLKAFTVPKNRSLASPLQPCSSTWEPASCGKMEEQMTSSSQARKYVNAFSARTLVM
In short: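 Transiently transfected HepG2 cells carrying a multiplexed cis-promoter reporter set report endogenous Myb activity after 24 h compound exposure. Reporter mRNA is read by RT-PCR with capillary electrophoresis of fluorescent products, fitted bidirectionally against DMSO.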

[11] = target: Nuclear respiratory factor 1 (Homo sapiens) (UniProt Q16656); experiment: ATG_NRF1_CIS: Attagene CIS-FACTORIAL HepG2 Assay for human Nuclear Respiratory Factor 1 (NRF1) Orphan Gene (AID 2282987; active = hit-call score of the fitted dose curve at least 0.9, where 1 is the maximum; inactive = score below 0.9); details: HepG2 NRF1 cis-element reporter, Attagene multiplex; actives raise or lower the signal
Sequence of Nuclear respiratory factor 1 (Homo sapiens) (Q16656 whole entry, looked up): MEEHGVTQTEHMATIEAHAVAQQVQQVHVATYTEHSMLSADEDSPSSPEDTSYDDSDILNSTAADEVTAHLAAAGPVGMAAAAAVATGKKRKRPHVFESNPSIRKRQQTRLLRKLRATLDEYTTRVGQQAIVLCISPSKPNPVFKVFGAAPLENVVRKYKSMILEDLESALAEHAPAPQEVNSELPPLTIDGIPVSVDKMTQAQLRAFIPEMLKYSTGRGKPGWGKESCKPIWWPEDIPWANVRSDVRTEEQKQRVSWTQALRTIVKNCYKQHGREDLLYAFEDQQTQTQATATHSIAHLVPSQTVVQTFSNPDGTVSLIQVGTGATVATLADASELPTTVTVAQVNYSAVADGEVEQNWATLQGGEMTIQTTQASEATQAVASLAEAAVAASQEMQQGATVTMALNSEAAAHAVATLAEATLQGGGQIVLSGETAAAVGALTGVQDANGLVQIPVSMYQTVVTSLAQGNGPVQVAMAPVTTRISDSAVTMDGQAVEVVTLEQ
In short: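 HepG2 cells transiently transfected with multiple cis-regulated reporter units, exposed 24 h. Reporter mRNAs measured by RT-PCR, fluorescent labelling, HpaI digestion and capillary electrophoresis; bidirectional fitting against DMSO.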

[12] = ATG_NFI_CIS: Attagene CIS-FACTORIAL HepG2 Assay for human Nuclear Factor I (NFI) (AID 2282989; active = hit-call score of the fitted dose curve at least 0.9, where 1 is the maximum; inactive = score below 0.9); details: HepG2 cis-regulatory reporter, NFI response element transcription; actives raise or lower the signal
In short: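 After transient transfection of HepG2 with cis-promoter reporter constructs and 24 h dosing, RNA is reverse-transcribed, amplified, 6-FAM end-labelled and HpaI-digested before capillary analysis. Bidirectional curve fitting against DMSO.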

[13] = ATG_GAL4_TRANS: Attagene TRANS-FACTORIAL HepG2 Assay for GAL4 (Internal Marker) (AID 2282976); details: HepG2 Attagene TRANS GAL4 internal marker reporter
In short: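 Liver HepG2 line bearing multiplexed GAL4-UAS reporter constructs; 24 h chemical treatment. Transcripts were quantified as fluorescent fragments on capillary electrophoresis after RT-PCR and HpaI cut, with activity fitted upward from DMSO.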

[14] = target: Oxysterols receptor LXR-alpha (Homo sapiens) (UniProt Q13133); experiment: ATG_LXRa_TRANS: Attagene TRANS-FACTORIAL HepG2 Assay for human Liver X Receptor alpha (LXRa) (AID 2282980); details: HepG2 Attagene TRANS reporter, LXRa transactivation
Sequence of Oxysterols receptor LXR-alpha (Homo sapiens) (Q13133 whole entry, looked up, the tested form may be a part): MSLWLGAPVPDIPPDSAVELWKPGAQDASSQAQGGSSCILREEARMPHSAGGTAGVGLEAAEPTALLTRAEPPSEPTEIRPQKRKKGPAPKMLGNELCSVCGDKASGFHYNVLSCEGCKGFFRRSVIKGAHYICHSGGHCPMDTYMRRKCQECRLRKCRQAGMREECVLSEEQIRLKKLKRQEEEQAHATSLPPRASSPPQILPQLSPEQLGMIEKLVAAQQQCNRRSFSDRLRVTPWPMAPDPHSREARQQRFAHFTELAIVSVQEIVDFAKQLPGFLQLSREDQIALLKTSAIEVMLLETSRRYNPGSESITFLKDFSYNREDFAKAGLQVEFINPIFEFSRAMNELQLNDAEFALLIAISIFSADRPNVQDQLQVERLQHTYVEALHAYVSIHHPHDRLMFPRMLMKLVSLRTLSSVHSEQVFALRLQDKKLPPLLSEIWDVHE
In short: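 In this multiplexed TRANS system, compounds act on HepG2 cells carrying GAL4-UAS reporter units and a receptor-GAL4 fusion for 24 h. Induced reporter RNA is amplified, fluorescently labelled and sized by capillary electrophoresis, with DMSO as baseline.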

[15] = target: Steroid hormone receptor ERR1 (Homo sapiens) (UniProt P11474); experiment: ATG_ERRa_TRANS: Attagene TRANS-FACTORIAL HepG2 Assay for human Estrogen-Related Receptor alpha (ERRa) (AID 2282971); details: HepG2 Attagene TRANS reporter, ERRa transactivation
Sequence of Steroid hormone receptor ERR1 (Homo sapiens) (P11474 whole entry, looked up, the tested form may be a part): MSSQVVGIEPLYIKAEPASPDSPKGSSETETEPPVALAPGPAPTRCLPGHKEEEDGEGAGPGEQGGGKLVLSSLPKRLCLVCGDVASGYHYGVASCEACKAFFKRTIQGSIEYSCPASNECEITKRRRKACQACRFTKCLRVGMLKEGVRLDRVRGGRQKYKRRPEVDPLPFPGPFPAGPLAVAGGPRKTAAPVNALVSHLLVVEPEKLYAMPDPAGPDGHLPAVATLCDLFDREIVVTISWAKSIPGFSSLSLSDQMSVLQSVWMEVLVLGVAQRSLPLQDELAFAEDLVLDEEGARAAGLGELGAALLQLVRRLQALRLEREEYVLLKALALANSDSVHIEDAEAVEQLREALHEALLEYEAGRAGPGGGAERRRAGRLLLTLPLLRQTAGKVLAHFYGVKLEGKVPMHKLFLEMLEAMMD
In short: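 Signal gain relative to DMSO for an ERRa-Gal4 chimeric receptor, read as reporter mRNA by RT-PCR/capillary electrophoresis. Human HepG2 liver cells, transient multiplex reporter transfection, 24 h chemical exposure.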

[16] = target: Bile acid receptor (Homo sapiens) (UniProt Q96RI1); experiment: ATG_FXR_TRANS: Attagene TRANS-FACTORIAL HepG2 Assay for Farnesoid X Receptor (FXR) (AID 2282979); details: HepG2 Attagene TRANS FXR-GAL4 reporter transcription;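 also: hits raise reporter mRNA above DMSO so AC50 marks FXR activation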
Sequence of Bile acid receptor (Homo sapiens) (Q96RI1 whole entry, looked up, the tested form may be a part): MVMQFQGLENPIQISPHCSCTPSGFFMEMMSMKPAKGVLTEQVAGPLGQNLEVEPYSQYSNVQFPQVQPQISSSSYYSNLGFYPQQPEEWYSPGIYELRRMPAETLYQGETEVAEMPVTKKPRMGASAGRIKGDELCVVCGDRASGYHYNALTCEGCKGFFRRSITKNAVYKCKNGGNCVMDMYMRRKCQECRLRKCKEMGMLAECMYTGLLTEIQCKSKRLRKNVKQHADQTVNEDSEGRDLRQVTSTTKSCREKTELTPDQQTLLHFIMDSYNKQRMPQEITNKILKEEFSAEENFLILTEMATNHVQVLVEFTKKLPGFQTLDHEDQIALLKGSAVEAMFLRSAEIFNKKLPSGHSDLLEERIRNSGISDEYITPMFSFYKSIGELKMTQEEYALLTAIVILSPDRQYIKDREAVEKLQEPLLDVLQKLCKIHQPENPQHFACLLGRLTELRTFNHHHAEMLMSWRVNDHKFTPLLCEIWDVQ
In short: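 After 24 h chemical treatment of transfected HepG2 cells, GAL4-UAS reporter transcripts driven by an exogenous FXR-GAL4 fusion were measured by RT-PCR and capillary electrophoresis. Increases over DMSO were fitted.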

[17] = target: Estrogen-related receptor gamma (Homo sapiens) (UniProt P62508); experiment: ATG_ERRg_TRANS: Attagene TRANS-FACTORIAL HepG2 Assay for human Estrogen-Related Receptor gamma (ERRg) (AID 2282977); details: HepG2 Attagene TRANS reporter, ERRg transactivation;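 also: hits increase reporter signal over DMSO so potencies reflect activators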
In short: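 Transfect HepG2 with multiple GAL4-UAS reporter transcription units; dose chemicals 24 h; isolate RNA, reverse-transcribe with oligo(dT), PCR-amplify, label with 6-FAM, digest with HpaI; size fragments by capillary electrophoresis. DMSO serves as negative control.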

Measured: outcome

NCCOCCOCCN
inactive: [1] | [2] | [3] | [4] | [5] | [6] | [7] | [8] | [9] | [10] | [11] | [12]

CC(=O)CC(c1ccccc1)c1c(O)c2ccccc2oc1=O (stereo not given)
inactive: [1] | [2] | [4] | [5] | [13] | [14] | [7] | [8] | [9] | [10] | [12]

CCCC[C@H]1CN(CC2CCOCC2)C(=O)OC12CCN(C1(C)CCN(C(=O)c3c(C)ncnc3C)CC1)CC2
inactive: [1] | [2] | [3] | [15] | [4] | [5] | [14] | [7] | [9] | [10] | [11] | [12]

Cn1cnc2c1c(=O)[nH]c(=O)n2C
inactive: [1] | [2] | [4] | [13] | [6] | [16] | [14] | [8] | [9] | [10] | [12]

CC(=O)S[C@H](C(=O)N[C@H]1Cc2ccccc2[C@H]2CCC[C@@H](C(=O)O)N2C1=O)C(C)C
inactive: [1] | [3] | [15] | [4] | [5] | [17] | [6] | [16] | [14] | [7] | [9] | [10] | [11] | [12]

Reference: PubChem BioAssay (EPA / NIEHS)
